Assay outcomes deposited in PubChem BioAssay by National Center for Advancing Translational Sciences (NCATS).
Compounds with a hit are over-represented: about 19% of the library has one in this group of screens.
HT1080-NT tox = kills 2HG-producing HT-1080-NT fibrosarcoma cells; HT-1080-NT fibrosarcoma viability, CellTiter-Glo ATP luminescence, 48 h; Potency, µM (highest dose often 46.1 µM), actives largely listed as cytotoxic; 360,000 compounds, 1.6% hits; AID 686970;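 note: NT is the 2HG producing partner of a matched IDH1 knockdown line; nearly all actives have a fitted effect of over 55% in size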
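Viability by CellTiter-Glo luminescence after 48 h compound exposure at 37C of HT-1080-NT cells (750/well, RPMI, 5% FBS). % activity scaled between DMSO wells and medium-only wells, then curve-fitted and categorized by curve class.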
TDP1 cell CPT = DT40-hTDP1 cell growth loss with CPT; Potency, µM (top dose mostly 46.2 µM), usual class: inhibitors; chicken DT40 Tdp1-/-;hTDP1 cells + 20 nM CPT, ATP luminescence, 48 h; 420,000 compounds, 12% hits; note: nearly all actives have a fitted effect of over 55% in size
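Chicken DT40 Tdp1-/- cells complemented with human TDP1, 400 cells/well, exposed to compounds plus 20 nM camptothecin for at least 48 h at 37 C; viability read as ATP content by CellTiter-Glo luminescence.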
TDP1 cell noCPT = qHTS for Inhibitors of human tyrosyl-DNA phosphodiesterase 1 (TDP1): qHTS in cells in absence of CPT. DT40 Tdp1-/- hTDP1 cells, no CPT, ATP luminescence, 48 h. AID 686978, 2013. Potency, µM (doses to about 46.2 µM), hits mostly inhibitors. 420,000 compounds, 15% hits; note: nearly all actives have a fitted effect of over 55% in size
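Camptothecin absent (DMSO only). Human TDP1-complemented DT40 knockout cells, 400 cells/well, 37 °C for minimum 48 hr; ATP measured via CellTiter-Glo, 30 min dark incubation, luminescence.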
HT1080 IDH1KD tx = kills HT-1080 cells with IDH1 knockdown; HT-1080 IDH1 knockdown viability, ATP luminescence, 48 h; 360,000 compounds, 2% hits; Potency, µM (highest dose often 46.1 µM), actives largely listed as cytotoxic
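Cytotoxicity counter-line: IDH1KD HT-1080, 48 h, CellTiter-Glo. Curves classed by r2, magnitude and activity.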
IL1B secr inh = inflammasome signaling inhibition, IL-1 beta readout. THP-1 LPS/ATP IL-1B secretion, AlphaLISA, 16 h; hits give low values. activity change, % at 57.5 µM. 360,000 compounds, 4.7% hits; in the data active = activity change below about -50%; inconclusive = mostly about -30% to -49%
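THP-1 cells pretreated 1 hr with compounds (up to 57.5 uM final), then stimulated with LPS (250 ng/mL final) plus ATP (1.25 mM final); secreted IL-1B measured by AlphaLISA after 16 hr, decreased signal indicating inhibition.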
Hits are given with their value; – = inactive; ? = inconclusive; · = no result shown. Unless noted, calls come from the whole dose curve; as a rule, active = well fitted curve in the direction sought with a large enough effect; inconclusive = small, poorly fitted or top-dose-only effect, or another doubt; inactive = no such curve, though single readings can be large; an effect the other way counts as inactive or inconclusive.

SMILES	HT1080-NT tox	TDP1 cell CPT	TDP1 cell noCPT	HT1080 IDH1KD tx	IL1B secr inh
CC1=NN(C(=O)c2csc(C)c2C)C(O)(C(F)(F)F)C1 (configuration not stated)	–	0.651µM	0.92µM	–	–
O=C(NC1CCCCC1)c1ccc(CSc2nc3cccnc3n2Cc2cccc(F)c2)cc1	·	10µM	5.2µM	·	·
COc1cc(NC(=O)[C@@H]2CCCN(S(=O)(=O)c3cccc4cccnc34)C2)cc(OC)c1OC	–	10µM	13µM	–	–
CCOC(=O)N1CCN(c2c(N3CCN(c4cc(C)ccc4C)CC3)c(=O)c2=O)CC1	–	–	?	–	–
COCCn1c(=NC(=O)CSC(C)=O)sc2cc(OC)ccc21	–	?	?	–	–
CN(C)c1ncnc2c1ncn2[C@H]1CN(C2CCCC2)C[C@@H](CO)O1	–	–	–	–	–
O=c1c(-c2ccc(Cl)cc2)nc2cnc(N3CCNCC3)nc2n1CCc1ccccc1	·	12µM	18µM	·	·
O=C(N/N=C/C(Br)=C/c1ccccc1)c1ccc([N+](=O)[O-])cc1	–	4.1µM	4.1µM	–	?
COc1ccc(/C=C2\C(=O)ON=C2c2ccccc2)cc1OC	–	26µM	?	–	-98
O=C(c1ccc(F)c(S(=O)(=O)N2CCOCC2)c1)N1CCN(c2ncccn2)CC1	–	–	–	–	–
Cc1ccc(CNC(=O)c2cnn(-c3cccc(C)c3)c2C2CCN(C(=O)OC(C)(C)C)CC2)cc1	·	16.4µM	23.1µM	·	·
Cc1cc(C)c(S(=O)(=O)NCC23C=CC(O2)C2C(=O)N(c4ccccc4)C(=O)C23)c(C)c1 (configuration not stated)	–	?	?	–	–
CCc1nc2ccc(C(=O)NCCc3ccc(OC)c(OC)c3)cc2nc1CC	–	16µM	23µM	–	–
COc1ccccc1N1CCN(S(=O)(=O)CCNC(=O)c2ccccc2Br)CC1	–	–	–	–	–
CCCOc1ccccc1N/C(N)=N/c1nc(C)cc(C)n1	–	?	?	–	–
Cc1cc(C)cc(NC(=O)CSc2nc3nc(C)cc(C)n3n2)c1	–	?	?	–	–
CCNC(=O)N(C)c1c(CC)nc2ccc(C(=O)N3CCN(S(=O)(=O)CC)CC3)cn12	–	–	–	–	–
COc1cc(-c2noc(C)c2C(=O)NCCCn2ccnc2)cc(OC)c1OC	–	–	–	–	–
O=S(=O)(c1ccc(Cl)cc1)N1CN(CC2CCCO2)c2nc3ccccc3nc21 (configuration not stated)	–	?	–	–	–
Cn1cnc(NCc2ccccc2)c1[N+](=O)[O-]	–	–	–	–	–
O=C(CCS(=O)(=O)c1ccccc1)Nc1nc(-c2ccc(F)cc2)cs1	?	?	?	21µM	-77
OC[C@@H]1CN(Cc2ccccc2)C[C@H](n2cnc3c(NCc4ccncc4)ncnc32)O1	–	–	–	–	–
Cc1cccc(C)c1-n1ncc(C(=O)N2CCN(c3ccccn3)CC2)c1C1CCN(C(=O)OC(C)(C)C)CC1	·	?	18µM	·	·
O=C(CSc1ccc(Cl)cc1)N1N=CCC1c1ccccc1 (configuration not stated)	–	?	?	–	-63
COC(=O)CCC[N+](C)(C)C	·	–	–	·	·
CSc1cccc(NS(=O)(=O)c2ccc(-c3coc(C)n3)cc2)c1	–	?	15µM	–	–
